This note sets out measurements from PubChem BioAssay (EPA / NIEHS).

Assay [1] is described as follows: TOX21_p53_BLA_p2_viability: Viability Assessment in the Tox21 HCT-116 p53 Agonism Beta-lactamase Assay, Phase 2 (AID 2283591).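 Also: compound exposure lasted 16 h at 37 °C; actives lower the ATP signal meaning cytotoxicity.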 Put shortly: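 HCT116 p53-bla cells, 4000/well, dosed after 5 h plating (217-fold dilution of DMSO stocks) and incubated 16 h at 37C. Viability taken as cellular ATP by CellTiter-Glo luminescence after 30 min RT; signal loss marks cytotoxicity.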

Assay [2] deals with Cellular tumor antigen p53 (Homo sapiens) (UniProt P04637). As to the kind of experiment: TOX21_p53_BLA_p3_ratio: Tox21 HCT-116 p53 Agonism Beta-lactamase Assay, Ratio, Phase 3 (AID 2283596). The procedure, abridged: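 HCT116 p53-bla cells (4000/well) given compound in DMSO (217-fold dilution) after 5 h, incubated 16 h at 37C. CCF4-AM substrate 2 h at room temperature; 460/530 nm emission ratio, gain fitted against DMSO.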
Cellular tumor antigen p53 (Homo sapiens), sequence (P04637 whole entry, looked up): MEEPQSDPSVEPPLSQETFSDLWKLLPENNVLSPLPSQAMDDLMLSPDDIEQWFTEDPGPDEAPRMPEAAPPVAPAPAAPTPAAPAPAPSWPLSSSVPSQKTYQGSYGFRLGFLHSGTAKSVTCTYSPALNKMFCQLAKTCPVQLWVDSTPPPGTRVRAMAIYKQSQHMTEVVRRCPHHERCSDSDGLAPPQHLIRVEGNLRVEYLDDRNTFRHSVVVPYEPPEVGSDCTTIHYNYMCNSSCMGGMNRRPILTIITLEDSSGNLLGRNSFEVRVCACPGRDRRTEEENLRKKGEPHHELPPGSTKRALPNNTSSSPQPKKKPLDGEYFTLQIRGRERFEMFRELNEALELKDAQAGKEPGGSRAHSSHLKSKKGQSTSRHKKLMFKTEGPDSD

Assay [3] has the same target. Nature of the assay: TOX21_p53_BLA_p5_ratio: Tox21 HCT-116 p53 Agonism Beta-lactamase Assay, Ratio, Phase 5 (AID 2283599). The procedure, abridged: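 HCT-116 p53-bla cells (4000/well) plated 5 h, dosed with compound (217-fold DMSO dilution) for 16 h at 37 C; CCF4-AM substrate 2 h at room temperature. Activity is the 460/530 nm emission ratio (405 nm excitation), fitted in gain-of-signal direction versus DMSO.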

Assay [4] has the same target. As to the kind of experiment: TOX21_p53_BLA_p4_ratio: Tox21 HCT-116 p53 Agonism Beta-lactamase Assay, Ratio, Phase 4 (AID 2283601). Put shortly: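 HCT-116 p53 beta-lactamase reporter cells (4000/well) preincubated 5 h, then compound (217-fold dilution of DMSO stock) for 16 h at 37C. CCF4-AM substrate added 2 h at room temperature; 460/530 nm emission ratio fitted upward versus DMSO.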

Assay [5] is described as follows: TOX21_p53_BLA_p4_viability: Viability Assessment in the Tox21 HCT-116 p53 Agonism Beta-lactamase Assay, Phase 4 (AID 2283597).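 Also: hits lower the luminescence signal meaning cytotoxicity.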 Put shortly: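 Cells plated, 5 h pre-incubation; DMSO compounds pinned (217-fold dilution); 16 h, 37C/5% CO2; CCF4-AM 2 h RT; CellTiter-Glo 30 min RT; luminescence read.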
Assay [6] is described as follows: TOX21_p53_BLA_p5_viability: Viability Assessment in the Tox21 HCT-116 p53 Agonism Beta-lactamase Assay, Phase 5 (AID 2283600). Put shortly: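 4000 cells/well; 5 h pre-incubation; DMSO compounds pin-transferred, 217-fold dilution; 16 h, 37C/5% CO2; CCF4-AM 2 h RT; CellTiter-Glo 30 min RT; luminescence.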

The AC50 is the concentration giving half of the maximal activity seen.

Inconclusive results are not listed. Activity calls are given as the source filed them. The calls were made as follows: active = hit-call score of the fitted dose curve at least 0.9, where 1 is the maximum; inconclusive = response in the unintended direction; inactive = score below 0.9.

Consider `CC(=O)Nc1c(I)cc(I)c(C(=O)O)c1I`, for which the molecule was called inactive in assay [1], in assay [2], in assay [3] and in assay [4].
In the case of `CC(=O)Nc1ccc(C)c(Cl)c1`, the outcome in assay [1], in assay [5], in assay [3] and in assay [6] was inactive.
As for `CCc1cnc(C(=O)O)c(C(=O)O)c1`, the outcome in assay [1], in assay [2], in assay [3] and in assay [4] was inactive.
Take `O=C1OC(=O)C2CCCCC12` (stereo not drawn): the call in assay [1], in assay [5] and in assay [3] was inactive.
Take `C[C@H](O)CN(C)C`: the call in assay [1], in assay [2], in assay [3] and in assay [4] was inactive.
Consider `O=C(O)c1cc2ccccc2c(Cc2c(O)c(C(=O)O)cc3ccccc23)c1O`, for which the result in assay [1], in assay [5], in assay [3], in assay [6] and in assay [4] was inactive.
For `CCn1cc(C(=O)O)c(=O)c2cnc(N3CCNCC3)nc21`, the result in assay [1], in assay [2] and in assay [4] was inactive.
For the molecule `CCC(C(=O)OCCOCCN(CC)CC)c1ccccc1` (stereo not drawn), the call in assay [1], in assay [2], in assay [3] and in assay [4] was inactive.
For the molecule `COc1c(O)cc2c(c1O)[C@@H]1O[C@H](CO)[C@@H](O)[C@H](O)[C@H]1OC2=O`, the outcome in assay [1], in assay [2], in assay [3] and in assay [4] was inactive.
Regarding `CCCCCC`, the result in assay [1], in assay [2], in assay [3] and in assay [4] was inactive.
Take `CC(=C(CCO)SSCC1CCCO1)N(C=O)Cc1cnc(C)nc1N` (stereo not drawn): the result in assay [1], in assay [5] and in assay [3] was inactive.
Take `O=C(CCC1CCN(Cc2ccccc2)CC1)c1ccc2c(c1)NCCCC2`: the outcome in assay [1], in assay [5], in assay [3], in assay [6] and in assay [4] was inactive.
Regarding `CC(C)(Sc1cc(C(C)(C)C)c(O)c(C(C)(C)C)c1)Sc1cc(C(C)(C)C)c(O)c(C(C)(C)C)c1`, the outcome in assay [1], in assay [5], in assay [3] and in assay [6] was inactive.
On to `CC[C@@H](C)[C@@H](N)C(=O)O`, for which the molecule was classed as inactive in assay [1], in assay [5] and in assay [3].
For `CN1CCCC(n2nc(Cc3ccc(Cl)cc3)c3ccccc3c2=O)CC1` (stereo not drawn), the result in assay [1] and in assay [5] was inactive.
`c1cnc(N2CCN(Cc3ccc4c(c3)OCO4)CC2)nc1`: the molecule was classed as inactive in assay [1] and in assay [5].
For the molecule `CC(C)CC=O`, the call in assay [1], in assay [5] and in assay [3] was inactive.
As to `CC(=O)C1CCCCC1=O` (stereo not drawn), the outcome in assay [1], in assay [2] and in assay [6] was inactive.
In the case of `CCN(CC)CCc1nc(-c2ccccc2)no1`, the call in assay [1], in assay [2], in assay [3] and in assay [4] was inactive.
Turning to `Cc1ccccc1C(N)=O`, the outcome in assay [1], in assay [2], in assay [6] and in assay [4] was inactive.
In the case of `CC(C)=CC(=O)C=C(C)C`, the call in assay [1], in assay [5], in assay [3] and in assay [6] was inactive.
For `Clc1ccccc1-c1nc(-c2ccncc2)no1`, the molecule was called inactive in assay [1], in assay [5], in assay [3] and in assay [6].
Consider `CC(NN)c1ccccc1` (stereo not drawn), for which the molecule was classed as inactive in assay [1], in assay [2], in assay [6] and in assay [4].
With `C1CCC2=NCCCN2CC1`, the outcome in assay [1], in assay [5], in assay [3] and in assay [6] was inactive.
As to `Cc1c(N)cccc1[N+](=O)[O-]`, the outcome in assay [1], in assay [5], in assay [3] and in assay [6] was inactive.
For `CC(C)(c1cc(Br)c(OCC(Br)CBr)c(Br)c1)c1cc(Br)c(OCC(Br)CBr)c(Br)c1` (stereo not drawn), the call in assay [1], in assay [5] and in assay [3] was inactive.
Turning to `Cc1cscn1`, the call in assay [1] and in assay [5] was inactive.
`CC(=O)[C@@]1(O)CC[C@H]2[C@@H]3C[C@H](C)C4=CC(=O)CC[C@]4(C)[C@H]3CC[C@@]21C`: the outcome in assay [1], in assay [5] and in assay [3] was inactive.
On to `CCC1=C(C)CN(C(=O)NCCc2ccc(S(=O)(=O)NC(=O)NC3CCC(C)CC3)cc2)C1=O` (stereo not drawn), for which the molecule was classed as inactive in assay [1], in assay [5] and in assay [3].
With `CC(C)=CCC/C(C)=C/CC/C(C)=C/CCC(=O)OC/C=C(\C)CCC=C(C)C`, the result in assay [1], in assay [5] and in assay [4] was inactive.
With `OC1OC[C@@H](O)[C@H](O)[C@@H]1O` (stereo partly drawn), the outcome in assay [1], in assay [5] and in assay [4] was inactive.
In the case of `COc1ccccc1OCCNCC(O)COc1cccc2[nH]c3ccccc3c12` (stereo not drawn), the result in assay [1], in assay [3] and in assay [6] was inactive. Moreover, the AC50 in assay [5] was 36.8 µM (active); in assay [4] it was 41.9 µM (active).
Turning to `CC(=O)CC(c1ccc([N+](=O)[O-])cc1)c1c(O)c2ccccc2oc1=O` (stereo not drawn), the outcome in assay [1], in assay [5], in assay [3] and in assay [4] was inactive.
